Experimental data from the supplement of paper PMC13380429.
Structures can show the parent of a compound that is named as a salt.

Tested on: Vero E6 infected with SARS-CoV-2
Assay: inhibition of SARS-CoV-2 cytopathic effect; higher = more antiviral protection, active = above 15
Settings: 48 h

Measured: inhibition of SARS-CoV-2 cytopathic effect

O=C(NCc1cccc(O)c1)Nc1nc(-c2ccncc2)cs1
inactive: 1 nM 1.7% | 8.33 nM 1.65% | 100 nM -1.57% | 833.33 nM -6.16% | 10000 nM -6.11%

Cc1ccccc1C(OCCN(C)C)c1ccccc1 (stereo not given) [orphenadrine]
inactive: 1 nM 0.59% | 8.33 nM 0.5% | 100 nM -0.66% | 833.33 nM 1.65% | 10000 nM -0.73%

CCN1C(=O)NC(c2ccccc2)C1=O (stereo not given) [ethotoin]
inactive: 1 nM 0.06% | 8.33 nM 4.06% | 100 nM 2.41% | 833.33 nM 2.46% | 10000 nM -0.15%

OC(CNCC(O)C1CCc2cc(F)ccc2O1)C1CCc2cc(F)ccc2O1 (stereo not given) [nebivolol]
inactive: 1 nM -8.56% | 8.33 nM -2.57% | 100 nM -0.54% | 833.33 nM -2.81% | 10000 nM -3.97%

O=C1c2ccccc2-c2n[nH]c3cccc1c23 [pyrazolanthrone]
inactive: 1 nM -4.36% | 8.33 nM 0.82% | 100 nM -1.61% | 833.33 nM -1.07% | 10000 nM -5.91%

C[C@H](NC(=O)c1sccc1OCc1ccc(Cl)cc1)c1ccccc1
inactive: 1 nM -2.57% | 8.33 nM -2.87% | 100 nM -1.08% | 833.33 nM -1.14% | 10000 nM -0.53%

CCN1CCCC1CNC(=O)c1cc(S(=O)(=O)CC)c(N)cc1OC (stereo not given) [amisulpride]
inactive: 1 nM 2.43% | 8.33 nM -1.75% | 100 nM 0.45% | 833.33 nM -2.32% | 10000 nM -1.76%

Nc1ncnc2c1nc(Br)n2[C@@H]1O[C@@H]2COP(=O)(O)O[C@H]2[C@H]1O [8-bromo-cAMP]
inactive: 1 nM 2.13% | 8.33 nM 0.61% | 100 nM 1.53% | 833.33 nM -1.33% | 10000 nM -0.37%

CC(C)(C)c1cc(C(C)(C)C)c2c(c1)C(O)(C(F)(F)F)C(=O)O2 (racemic)
inactive: 1 nM 5.52% | 8.33 nM 2.66% | 100 nM 4.61% | 833.33 nM -0.2% | 10000 nM -1.15%

CCC(c1ccccc1)c1c(O)c2ccccc2oc1=O (stereo not given) [phenprocoumon]
inactive: 1 nM -0.55% | 8.33 nM 0.6% | 100 nM 1.1% | 833.33 nM -0.13% | 10000 nM -0.87%

CC(C)(C)c1ccc2cc(C#N)c(C#N)cc2c1
inactive: 1 nM 0.02% | 8.33 nM 1.71% | 100 nM -1.56% | 833.33 nM 0.05% | 10000 nM -3.93%

C[C@H](N)Cc1c[nH]cn1 [alpha-methylhistamine-dihydrobromide-(S)-(+)]
inactive: 1 nM -0.195% | 8.33 nM -0.765% | 100 nM 8.02% | 833.33 nM 1.26% | 10000 nM 2.96%

[N-]=[N+]=N[C@]1(CO)O[C@@H](n2ccc(N)nc2=O)[C@H](O)[C@@H]1O
inactive: 1 nM -1.63% | 8.33 nM 0.795% | 100 nM 0.87% | 833.33 nM 1.03% | 10000 nM -0.005%

COc1nccc(-c2c(-c3ccc(F)cc3)ncn2[C@H]2CC[C@H](O)CC2)n1
inactive: 1 nM 5.42% | 8.33 nM 6.4% | 100 nM 3.88% | 833.33 nM 2.66% | 10000 nM 7.7%

O=C(Nc1ccc([N+](=O)[O-])cc1O)Nc1ccccc1Br
inactive: 1 nM 0.2% | 8.33 nM -0.25% | 100 nM -0.6% | 833.33 nM 0.15% | 10000 nM -2.06%

COc1cc2c(cc1OC)-c1c/c(=N\c3c(C)cc(C)cc3C)n(C)c(=O)n1CC2 [trequinsin]
inactive: 1 nM 1.9% | 8.33 nM 2.01% | 100 nM -0.55% | 833.33 nM 3.41% | 10000 nM 6.34%

COc1cc2ncnc(Oc3cccc(NC(=O)Nc4cc(C(C)(C)C(F)(F)F)on4)c3)c2cc1OC
inactive: 1 nM -0.44% | 8.33 nM 0.69% | 100 nM 2.72% | 833.33 nM -0.98% | 10000 nM -6.45%

C[C@]12C=CC(=O)C=C1CC[C@@H]1[C@@H]2C(=O)C[C@@]2(C)[C@H]1CC[C@]2(O)C(=O)CO [prednisone]
inactive: 1 nM -1.14% | 8.33 nM -0.26% | 100 nM -3.03% | 833.33 nM -1.05% | 10000 nM 1.02%

CCN(CC)CCNC(=O)c1cc(Cl)c(N)cc1OC [metoclopramide]
inactive: 1 nM -0.44% | 8.33 nM 0.96% | 100 nM 0.31% | 833.33 nM -0.29% | 10000 nM -1.37%

CC(C)Nc1nc2cc(Cl)c(Cl)cc2n1[C@H]1O[C@@H](CO)[C@H](O)[C@@H]1O [maribavir]
inactive: 1 nM 2% | 8.33 nM -0.5% | 100 nM 0.22% | 833.33 nM -0.76% | 10000 nM -2.15%

COC(=O)[C@H](c1ccccc1Cl)N1CCc2sccc2C1 [clopidogrel]
inactive: 1 nM 0.4% | 8.33 nM 0.66% | 100 nM 1.82% | 833.33 nM -3.38% | 10000 nM -0.85%

CCCCCCNC(=O)Nc1ccc(S(=O)(=O)Nc2ccc(CCNC[C@H](O)COc3ccc(O)cc3)cc2)cc1
inactive: 1 nM 0.66% | 8.33 nM 0.75% | 100 nM 0.54% | 833.33 nM 2.18% | 10000 nM 1.5%

CC[C@@](C)(Nc1ccnc(-c2c[nH]c3ncccc23)n1)C(=O)NCC(F)(F)F [decernotinib]
inactive: 1 nM -1.03% | 8.33 nM 0.41% | 100 nM -0.04% | 833.33 nM 1.86% | 10000 nM 2.32%

CCN(CC)CCOC(=O)c1cc(Cl)c(N)cc1OC
inactive: 1 nM 3.29% | 8.33 nM 3.49% | 100 nM 1.89% | 833.33 nM -0.08% | 10000 nM -0.47%

Cc1ccc(Nc2c(F)cccc2Cl)c(CC(=O)O)c1 [lumiracoxib]
inactive: 1 nM -0.15% | 8.33 nM -0.84% | 100 nM -0.33% | 833.33 nM 0.6% | 10000 nM -0.38%

CC[C@@H]1C(=O)N(C)c2cnc(Nc3ccc(C(=O)N[C@H]4CC[C@H](N5CCN(CC6CC6)CC5)CC4)cc3OC)nc2N1C(C)C [volasertib]
inactive: 1 nM 4.01% | 8.33 nM -1.24% | 100 nM -0.02% | 833.33 nM -9.3% | 10000 nM -14.9%

C[N+]1(C)CCC(=C(c2ccccc2)c2ccccc2)CC1 [diphemanil]
inactive: 1 nM -0.26% | 8.33 nM -0.4% | 100 nM -0.53% | 833.33 nM 2.17% | 10000 nM 2.09%

C=C[C@@H]1C[C@]1(NC(=O)[C@@H]1C[C@@H](Oc2ncc(OC)c3ccc(Cl)cc23)CN1C(=O)[C@@H](NC(=O)OC(C)(C)C)C(C)(C)C)C(=O)NS(=O)(=O)C1CC1 [asunaprevir]
inactive: 1 nM -0.2% | 8.33 nM 0.38% | 100 nM 3.96% | 833.33 nM 2.81% | 10000 nM -1.88%

COC(=O)C1=C(C)NC(C)=C(C(=O)OC(C)C)[C@@H]1c1cccc2nonc12 [isradipine]
inactive: 1 nM 0.75% | 8.33 nM 2.79% | 100 nM 1.21% | 833.33 nM 2.05% | 10000 nM 1.88%

COc1ccc(CC2NCCc3cc(OC)c(OC)cc32)cc1OC (stereo not given) [tetrahydropapaverine]
inactive: 1 nM 1.62% | 8.33 nM 0.89% | 100 nM -0.93% | 833.33 nM -3.46% | 10000 nM -3.09%

Cc1c(C(=O)N2CCOc3ccc(-c4ccc(N)nc4)cc3C2)ccc(S(C)(=O)=O)c1F
inactive: 1 nM -2.79% | 8.33 nM 1.25% | 100 nM -0.37% | 833.33 nM 0.13% | 10000 nM 1.3%

Nc1nccc(/C=C/c2ccccc2)n1
inactive: 1 nM 3.44% | 8.33 nM 3.79% | 100 nM 0.04% | 833.33 nM 0.59% | 10000 nM 2.05%

CN(C)CC/C=C1/c2ccccc2Sc2ccc(Cl)cc21 [chlorprothixene]
inactive: 1 nM 5.54% | 8.33 nM 3.98% | 100 nM -4.95% | 833.33 nM -3.59% | 10000 nM -1.82%

O=C1S/C(=C\c2ccc(OCc3cccc(B(O)O)c3)cc2)C(=O)N1Cc1ccc(F)cc1
inactive: 1 nM -1.35% | 8.33 nM 1.46% | 100 nM 0.45% | 833.33 nM 3.95% | 10000 nM -1.14%

O=C(O)CNC(=O)C(CS)Cc1ccccc1 (stereo not given) [thiorphan]
inactive: 1 nM -4.27% | 8.33 nM -1.61% | 100 nM -5.99% | 833.33 nM -4.04% | 10000 nM -6.09%

O=C(COP(=O)(O)O)[C@@H](O)[C@H](O)[C@H](O)COP(=O)(O)O [fosfructose]
inactive: 1 nM -6.09% | 8.33 nM -3.73% | 100 nM -0.5% | 833.33 nM 1.38% | 10000 nM -1.68%

Cc1cccc(-c2[nH]c(CNc3ccccc3F)nc2-c2ccc3ncnn3c2)n1
inactive: 1 nM 0.31% | 8.33 nM 3.47% | 100 nM 1.38% | 833.33 nM 1.08% | 10000 nM 2.46%

CN(C)NC(=O)CCC(=O)O [daminozide]
inactive: 1 nM -0.2% | 8.33 nM 2.15% | 100 nM 0.35% | 833.33 nM 0.11% | 10000 nM 1.18%

CN1CCN(CCOc2cc(OC3CCOCC3)c3c(Nc4c(Cl)ccc5c4OCO5)ncnc3c2)CC1 [saracatinib]
inactive: 1 nM 0.37% | 8.33 nM -0.91% | 100 nM 0.04% | 833.33 nM -7% | 10000 nM -12.3%

CC(C)n1nc(-c2ccc3oc(N)nc3c2)c2c(N)ncnc21
inactive: 1 nM 1.94% | 8.33 nM 2.32% | 100 nM 1.66% | 833.33 nM -3.23% | 10000 nM -4.59%
